According to PubChem BioAssay AID1159580 (chemical genetic matrix, 2015):
Among all 5,500 compounds or so, about 2,000 (36%) were called active. Inconclusive results (about 18%) are left out. Cut-off read from the data, not from the text of the source: active = normalized growth mostly below about 0.91 (no sharp cut-off); inconclusive = no clear call, values can overlap the other calls; inactive = mostly above about 0.92. The list shows a part of the results.

Assay: chemical genetic growth profiling, strain panel (AID 1159580);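 note: tested at 20 µM; growth read once vehicle control cultures reached saturation at 30 °C; 1 = growth at the plate median or of vehicle wells; lower values mean less growth of the strain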
Settings: growth OD

Measured: normalized growth

CCOC(=O)[C@H](CCc1ccccc1)N[C@@H](C)C(=O)N1Cc2ccccc2C[C@H]1C(=O)O
inactive: S. cerevisiae deletion strains, locus YJR043C, strain POL32, hits give low values 1.02 | S. cerevisiae deletion strains, locus YJR066W, strain TOR1, hits give low values 0.98 | S. cerevisiae deletion strains, locus YKL009W, strain mrt4, hits give low values 0.994 | S. cerevisiae deletion strains, locus YKL068W, hits give low values 1 | S. cerevisiae deletion strains, locus YKL085W, strain MDH1 (second series), hits give low values 1.01 | S. cerevisiae deletion strains, locus YKL085W, strain MDH1, hits give low values 1.01 | S. cerevisiae deletion strains, locus YKL160W, strain elf1, hits give low values 0.975 | S. cerevisiae deletion strains, locus YKL190W, strain CNB1, hits give low values 1.01 | S. cerevisiae deletion strains, locus YKR001C, strain vps1, hits give low values 0.986 | S. cerevisiae deletion strains, locus YKR026C, strain gcn3, hits give low values 0.994 | S. cerevisiae deletion strains, locus YKR091W, strain srl3, hits give low values 1 | S. cerevisiae deletion strains, locus YLL001W, strain dnm1, hits give low values 0.998 | S. cerevisiae deletion strains, locus YLL026W, hits give low values 1.01 | S. cerevisiae deletion strains, locus YLL041C, strain sdh2, hits give low values 0.998 | S. cerevisiae deletion strains, locus YLR027C, strain aat2, hits give low values 0.994 | S. cerevisiae deletion strains, locus YLR039C, strain RIC1, hits give low values 1.05 | S. cerevisiae deletion strains, locus YLR058C, strain SHM2, hits give low values 1.01 | S. cerevisiae deletion strains, locus YLR102C, strain apc9, hits give low values 1.01 | S. cerevisiae deletion strains, locus YLR113W, strain HOG1, hits give low values 0.963 | S. cerevisiae deletion strains, locus YLR221C, strain rsa3, hits give low values 1.02 | S. cerevisiae deletion strains, locus YLR258W, strain gsy2, hits give low values 0.999 | S. cerevisiae deletion strains, locus YLR262C, strain YPT6 (second series), hits give low values 0.995 | S. cerevisiae deletion strains, locus YLR262C, strain YPT6, hits give low values 1.07 | S. cerevisiae deletion strains, locus YLR268W, strain sec22, hits give low values 1 | S. cerevisiae deletion strains, locus YLR320W, strain mms22, hits give low values 0.996 | S. cerevisiae deletion strains, locus YLR330W, strain CHS5, hits give low values 1 | S. cerevisiae deletion strains, locus YLR342W, strain FKS1 (second series), hits give low values 1.02 | S. cerevisiae deletion strains, locus YLR342W, strain FKS1, hits give low values 1.02 | S. cerevisiae deletion strains, locus YLR357W, strain rsc2, hits give low values 0.975 | S. cerevisiae deletion strains, locus YLR370C, strain arc18, hits give low values 0.985 | S. cerevisiae deletion strains, locus YLR371W, strain rom2, hits give low values 1.01 | S. cerevisiae deletion strains, locus YLR384C, strain iki3, hits give low values 1.01 | S. cerevisiae deletion strains, locus YLR418C, strain cdc73, hits give low values 1 | S. cerevisiae deletion strains, locus YML016C, strain PPZ1, hits give low values 1 | S. cerevisiae deletion strains, locus YML032C, strain rad52, hits give low values 1 | S. cerevisiae deletion strains, locus YML120C, strain ndi1, hits give low values 0.996 | S. cerevisiae deletion strains, locus YML124C, strain tub3, hits give low values 1.01 | S. cerevisiae deletion strains, locus YMR058W, strain fet3, hits give low values 1.01 | S. cerevisiae deletion strains, locus YMR078C, strain ctf18, hits give low values 1 | S. cerevisiae deletion strains, locus YMR125W, strain sto1, hits give low values 0.989 | S. cerevisiae deletion strains, locus YMR129W, hits give low values 0.989 | S. cerevisiae deletion strains, locus YMR205C, strain PFK2, hits give low values 1 | S. cerevisiae deletion strains, locus YMR223W, strain ubp8, hits give low values 1.02 | S. cerevisiae deletion strains, locus YMR231W, strain pep5, hits give low values 0.999 | S. cerevisiae deletion strains, locus YMR307W, strain GAS1, hits give low values 0.979 | S. cerevisiae deletion strains, locus YNL067W, strain RPL9B, hits give low values 0.995 | S. cerevisiae deletion strains, locus YNL071W, strain lat1, hits give low values 0.998 | S. cerevisiae deletion strains, locus YNL183C, strain NPR1, hits give low values 0.949 | S. cerevisiae deletion strains, locus YNL209W, strain ssb2, hits give low values 0.994 | S. cerevisiae deletion strains, locus YNL233W, strain BNI4, hits give low values 0.994 | S. cerevisiae deletion strains, locus YNL248C, strain rpa49, hits give low values 0.957 | S. cerevisiae deletion strains, locus YNL250W, strain rad50, hits give low values 1.01 | S. cerevisiae deletion strains, locus YNL271C, strain bni1, hits give low values 1.02 | S. cerevisiae deletion strains, locus YNL298W, strain CLA4, hits give low values 1.01 | S. cerevisiae deletion strains, locus YNL307C, strain MCK1, hits give low values 1.02 | S. cerevisiae deletion strains, locus YNL322C, strain KRE1 (second series), hits give low values 0.996 | S. cerevisiae deletion strains, locus YNL322C, strain KRE1, hits give low values 1.01 | S. cerevisiae deletion strains, locus YNR049C, strain mso1, hits give low values 1 | S. cerevisiae deletion strains, locus YNR052C, strain pop2, hits give low values 1.01 | S. cerevisiae deletion strains, locus YOL006C, strain TOP1, hits give low values 0.987 | S. cerevisiae deletion strains, locus YOL012C, strain htz1 1.52 | S. cerevisiae deletion strains, locus YOL147C, strain pex11, hits give low values 1.01 | S. cerevisiae deletion strains, locus YOR001W, strain rrp6, hits give low values 1.01 | S. cerevisiae deletion strains, locus YOR061W, strain CKA2, hits give low values 1.01 | S. cerevisiae deletion strains, locus YOR069W, strain VPS5, hits give low values 1 | S. cerevisiae deletion strains, locus YOR070C, strain gyp1, hits give low values 1.01 | S. cerevisiae deletion strains, locus YOR080W, strain dia2, hits give low values 1.01 | S. cerevisiae deletion strains, locus YOR083W, strain WHI5, hits give low values 0.963 | S. cerevisiae deletion strains, locus YOR106W, strain vam3, hits give low values 0.989 | S. cerevisiae deletion strains, locus YOR136W, strain idh2, hits give low values 1.01 | S. cerevisiae deletion strains, locus YOR144C, strain elg1, hits give low values 1.01 | S. cerevisiae deletion strains, locus YOR184W, strain ser1, hits give low values 1 | S. cerevisiae deletion strains, locus YOR231W, strain MKK1, hits give low values 0.974 | S. cerevisiae deletion strains, locus YOR265W, strain rbl2, hits give low values 1.02 | S. cerevisiae deletion strains, locus YOR270C, strain vph1, hits give low values 0.853 | S. cerevisiae deletion strains, locus YOR290C, strain snf2, hits give low values 0.972 | S. cerevisiae deletion strains, locus YOR316C, strain cot1, hits give low values 1.02 | S. cerevisiae deletion strains, locus YPL051W, strain arl3, hits give low values 0.995 | S. cerevisiae deletion strains, locus YPL078C, strain atp4, hits give low values 0.98 | S. cerevisiae deletion strains, locus YPL106C, strain sse1, hits give low values 1 | S. cerevisiae deletion strains, locus YPL240C, strain hsp82, hits give low values 1.02 | S. cerevisiae deletion strains, locus YPL241C, strain CIN2, hits give low values 1.01 | S. cerevisiae deletion strains, locus YPL256C, strain CLN2, hits give low values 0.962 | S. cerevisiae deletion strains, locus YPR119W, strain clb2, hits give low values 1 | S. cerevisiae deletion strains, locus YPR141C, strain kar3, hits give low values 1.01 | S. cerevisiae deletion strains, locus YPR163C, strain tif3, hits give low values 1.01 | S. cerevisiae deletion strains, locus YPR167C, strain met16, hits give low values 1.01 | S. cerevisiae deletion strains, strain wtn01, hits give low values 1 | S. cerevisiae strains, strain wild type, hits give low values 1.01
